# Compounds with a hit are over-represented: about 5% of the library has one in this group of screens.
# ALR H2O2 inh – human ALR oxidase inhibition via reduced H2O2; P55789; purified ALR, DTT oxidation, H2O2 HRP-luminol luminescence; inhibition, % (no concentration beside the values); 290,000 tested, 3.8% active; AID 485317;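 active means mean replicate inhibition above about 79%, with every replicate also reaching it, limit read from the data; inconclusive means only one of the two criteria met; inactive means mean below limit and not every replicate reaching it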
# CHT allo act – allosteric activators of human choline transporter CHT | Q9GZV3 | CHT-expressing cells, membrane potential dye, choline EC20; stronger effect = higher value; LV-AA mutant CHT in HEK293 cells | B-score at 10 µM | 310,000 tested, 0.49% active;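 active means initial fluorescence not abnormally high and integrated response B-score, plate-corrected, over 3 SD above library mean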
# PREPL inhibitor – human PREPL enzyme inhibition; Q4J6C6; recombinant PREPL, fluorescence polarization activity-based probe; inhibition, % at 5.96 µM; 320,000 tested, 0.68% active; in the data active means inhibition above about 43%;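 further: 0% = enzyme with DMSO and 100% = wells lacking enzyme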
# Target sequence (Q4J6C6 whole entry, looked up): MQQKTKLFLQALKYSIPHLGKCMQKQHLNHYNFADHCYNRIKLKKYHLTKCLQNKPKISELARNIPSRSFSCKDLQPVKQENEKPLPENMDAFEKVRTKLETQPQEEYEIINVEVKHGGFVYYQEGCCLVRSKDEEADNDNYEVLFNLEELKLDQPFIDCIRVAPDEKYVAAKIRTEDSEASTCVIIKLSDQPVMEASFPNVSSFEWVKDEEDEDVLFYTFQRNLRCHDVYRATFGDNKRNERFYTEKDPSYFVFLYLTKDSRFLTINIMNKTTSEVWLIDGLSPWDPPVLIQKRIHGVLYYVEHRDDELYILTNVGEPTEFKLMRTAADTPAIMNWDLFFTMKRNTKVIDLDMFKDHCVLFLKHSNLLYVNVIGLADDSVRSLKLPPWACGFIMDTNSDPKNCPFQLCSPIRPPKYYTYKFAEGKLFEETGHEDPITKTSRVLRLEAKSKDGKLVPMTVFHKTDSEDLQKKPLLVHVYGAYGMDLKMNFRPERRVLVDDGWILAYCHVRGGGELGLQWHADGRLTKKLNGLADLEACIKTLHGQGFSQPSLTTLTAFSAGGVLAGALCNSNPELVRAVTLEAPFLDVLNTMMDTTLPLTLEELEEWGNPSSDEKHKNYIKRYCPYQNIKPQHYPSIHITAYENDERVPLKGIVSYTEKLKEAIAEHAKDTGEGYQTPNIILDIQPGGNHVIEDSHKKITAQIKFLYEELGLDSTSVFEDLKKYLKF
# AI-2 QS modul – Vibrio harveyi AI-2 quorum sensing modulation | AID 2094 | activity change, % at 7.5 µM | 300,000 tested, 0.4% active | Vibrio harveyi JMH597 AI-2 luminescence/OD600 ratio, 9 h; stronger effect = lower value; strain lacks LuxN and CqsS sensors; 0 = neutral-control median; in the data active means activity change below about -75%, passing the limit was not always enough; inconclusive means no clear call, values can overlap the other calls;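 further: luminescence divided by OD600 gain over 9 h not by final OD600 alone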
# CHT block – human CHT choline transport inhibition | Q9GZV3 | CHT-expressing cells, membrane potential dye, choline response; stronger effect = lower value | B-score at 10 µM | 310,000 tested, 0.86% active;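 active means B-score over 3 SD under the library average, and starting fluorescence ratio not unusually high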;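 further: choline stimulus applied at its EC90 after an EC20 pre-addition; B-score computed on integrated fluorescence ratio after choline addition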
# The depositor's hits bear a star; i = inactive; ? = inconclusive; · = no result shown.
SMILES,ALR H2O2 inh,CHT allo act,PREPL inhibitor,AI-2 QS modul,CHT block
COc1ccc(C(=O)NNC2=C(C(=O)C(F)(F)F)CCC2)cc1,42.4,i,1.2,7.0,i
O=C(NNC(=O)c1c(F)cccc1F)c1ccccc1-n1cccc1,·,i,-4.9,5.4,i
O=C(COC(=O)c1cccs1)Nc1nc(-c2ccccc2)cs1,87.7*,i,-5.0,5.6,i
c1ccc(NCC2OCc3ccccc3CO2)cc1,97.7*,i,1.7,25.6,i
Cc1scc(C(=O)N/N=C/c2ccco2)c1C,·,i,-5.2,18.4,i
CCOc1ccccc1N1CCN(C(=O)[C@@H]2CCCN2C2=NS(=O)(=O)c3ccccc32)CC1,97.1*,·,16.8,·,·
Cc1ccc(/C=N/Nc2ccc3ccccc3n2)o1,98.6*,i,8.9,6.5,i
C#CCOCCOCCOCCNc1nc(N2CCN(C(=O)[C@H](CCC(=O)O)n3cc(C(N)[C@H](C)CC)nn3)CC2)nc(N2CCN(C(=O)[C@H](Cc3cc4ccccc4[nH]3)n3cc(C(N)[C@H](C)CC)nn3)CC2)n1 (some centres undefined),-25.2,i,9.0,11.5,i
COc1ccc(/C=N/NC(=O)c2ccc3c(c2)OCO3)c(C(=O)O)c1OC,2.5,i,-0.5,·,i
COc1ccc(N2CCN(C(=O)NCc3ccc(OC)c(OC)c3)CC2)cc1,88.6*,i,8.1,4.8,i
Cc1ccc2c(Cl)c(C(=O)NC3CC3)sc2c1,-8.4,i,·,-10.8,i
C#CCNC(=O)C1=C[C@@H](C)C[C@@H](OCc2ccc(CO)cc2)O1,-1.2,i,-8.9,7.2,i
COC(=O)c1c(NC(C)=O)sc(C)c1C,·,i,15.2,-6.5,i
Cc1c(C(=O)Nc2ccccc2F)sc2ncn(CC(=O)N3CCCCC3)c(=O)c12,0.6,i,10.8,5.5,i
O=C(Cn1cnc2ccccc2c1=O)Nc1nc2ccccc2s1,-1.9,i,1.9,-23.5,i
COc1ccc(C(=O)c2cn[nH]c2-c2ccc(C)cc2O)cc1,36.7,i,-7.9,-86.2*,i
COc1ccc(NS(=O)(=O)c2ccc(S(=O)(=O)N3CCCC3)cc2)cc1Cl,-10.0,i,-13.3,16.9,i
COc1ccc(NC(=S)NC(=O)C2CCC2)cc1,-7.4,i,-0.9,-0.6,i
O=C(NCCN1CCOCC1)c1ccc2c(c1)N(Cc1ccc(F)cc1)C(=O)CS2,-13.6,i,-1.1,19.1,i
Cc1csc(N/N=C\c2cccnc2)n1,14.0,i,8.2,-5.4,i
CC(C)(C)c1ccc(C(=O)NC(=S)NNC(=O)COc2ccccc2)cc1,98.8*,i,0.7,149.8,-5.14*
COc1ccc(CN(C)C(=O)c2cccc(NS(=O)(=O)c3ccccc3)c2)c(OC)c1,21.0,i,4.1,19.5,i
COC(=O)C[C@H]1c2cc(F)ccc2S(=O)(=O)N1c1ccc(N(C)C)cc1,98.7*,i,-5.9,-4.4,i
CC1CCCC(NC(=O)COC(=O)COc2ccc(C#N)cc2)C1C (centres undefined),-1.9,·,11.2,·,·
OCCNc1cc(-n2nc(-c3ccccc3)cc2-c2ccccc2)ncn1,96.5*,i,-9.9,-4.4,i
SMILES,ALR H2O2 inh,CHT allo act,PREPL inhibitor,AI-2 QS modul,CHT block
C=CCn1c(SCC(=O)NC2CCCC2)nnc1-c1cccnc1,3.1,i,3.9,13.8,i
O=C(Nc1ccccc1)Nc1ccc(Cl)c([N+](=O)[O-])c1,·,i,26.2,-102.0*,i
COc1ccc(/C=C2\SC(=O)N(CC(=O)NCCCn3ccnc3)C2=O)cc1,-4.9,i,7.1,33.9,i
CC(=O)Nc1cccc(-c2csc(Nc3ccc(C)cn3)n2)c1,98.8*,i,25.3,14.7,i
COc1ccc(C(=O)NNC(=S)NC(=O)c2ccc(Br)o2)cc1OC,85.6*,i,4.2,31.6,i
Cc1ccc(NC(=O)CSCCc2ccccn2)nc1,97.4*,i,1.7,19.5,i
CNS(=O)(=O)c1cccc(C(=O)OCc2csc(-c3ccccc3)n2)c1,?,i,-5.0,-1.8,i
O=C(O)c1cc(N/N=C2/CC(c3ccccc3)Oc3ccccc32)ccc1Cl (centres undefined),97.6*,i,-7.8,-14.0,i
COc1ccc(N2CCN(C(=O)CNS(=O)(=O)c3ccc(C)cc3)CC2)cc1,57.3,i,-9.6,28.3,i
Cc1ccc(OCC(=O)NNC(=S)NC(=O)c2cccs2)c(C)c1,98.2*,i,·,31.8,i
Cc1cc(Cl)cc(Cl)c1OCC(=O)NCc1ccco1,91.3*,i,2.5,21.6,i
Nc1nc2n[nH]nc2c(=O)[nH]1,-44.2,i,-1.4,-95.0*,i
CC(=O)Nc1ccc(S(=O)(=O)NCC2CCCO2)cc1 (centres undefined),-17.1,i,-10.8,-3.4,i
C=C1CC(C(=O)N/N=C/c2ccc(O)cc2)C1,99.7*,i,4.3,8.5,i
Cc1cc(C)cc(OCC(=O)NNC(=S)NC(=O)C2CC2)c1,35.0,i,5.3,28.7,i
CC(C)CCN1C(N(C)C)=NC[C@@H]1C,-13.0,i,4.8,·,i
O=C(CSc1ccc2ccccc2n1)Nc1ccc(N2CCOCC2)cc1,2.3,i,40.7,19.2,i
Cc1nc2ccccc2c(=O)n1CCc1ccc(O)cc1,95.8*,i,7.2,-8.0,i
O=C(CNC(=O)c1cccs1)NCC(=O)OCC(=O)c1ccc([N+](=O)[O-])cc1,95.9*,i,11.0,27.4,i
C/C(Cc1ccccc1)=N\NC(=O)CNC(=O)COc1ccccc1,8.4,i,-1.5,4.6,i
CCOC(=O)COn1c(=O)c(=O)n(O)c2ccccc21,99.6*,i,4.1,25.6,i
CC(OC(=O)c1cc2sccc2n1C)C(=O)NCc1cccs1 (centres undefined),-2.7,i,-1.0,10.6,i
Cc1cc(NC(=O)C2CCCN(S(=O)(=O)c3cnc[nH]3)C2)ccc1Br (centres undefined),92.9*,i,1.9,24.0,i
CCOC(=O)C1=NN(C(C)=O)C2(CC(=O)N(c3cc(C)cc(C)c3)C2=O)C1 (centres undefined),-8.2,i,-5.4,25.1,i
O=C(Nc1ccccc1F)c1ccc(Cn2cc(Cl)cn2)cc1,99.7*,i,-7.2,15.1,i
COc1ccc(OC)c(NS(=O)(=O)c2ccc(-c3coc(C)n3)cc2)c1,1.5,i,8.4,25.3,i

# Screening results from PubChem BioAssay.
